Experiment [1] in a line: yeast 75Q aggregation reduction – 75Q-TubU reporter (AID 1593). Conditions: Yeast 75Q polyglutamine aggregation reporter.
Experiment [2] can be described thus: blockers of cytochrome c efflux from mitochondria – biochemical, purified mitochondria (AID 1603).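 Note: mouse liver mitochondria challenged with calcium chloride; signal normalized to the plate average as 100%.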 To be noted: stronger effect = lower value.
Experiment [3] is described as follows: polyglutamine aggregate formation blockers (AID 1604). Conditions: polyglutamine-induced protein aggregation inhibition assay; stronger effect = higher value; tested at 2.5 µM.
A short description of experiment [4]: P. berghei load reduction in hepatocytes – cell-based, HepG2, luciferase luminescence, HepG2 viability, primary screen (AID 624349).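 Note: 100% = mean of DMSO negative control wells on the same plate.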 Conditions: P. berghei liver stage in HepG2, luciferase luminescence, concentration not given here; parasite load remaining: stronger effect = lower value; viability: measured here: HepG2 viability without parasites.
A short description of experiment [5]: Wnt pathway potentiators raising nuclear beta-catenin – imaging, WNT3A-conditioned medium, mouse C2C12, NPC library, primary screen (AID 1117326; in the data active = nuclear beta-catenin stimulation mostly above about 4.2%, no sharp cut-off; inactive = mostly below about 10%). Conditions: stronger effect = higher value.
Experiment [6] is described as follows: stimulators of insulin release from INS-1E, primary screen, cell-based, 5 mM glucose, NPC library (AID 1117329;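 active = compound raises insulin release from rat beta cells at 5 mM glucose, no numeric limit stated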). Conditions: rat INS-1E insulin secretion, at 10 µM, stronger effect = higher value.
Experiment [7] is described as follows: growth inhibition of GSK3B-pretreated HCT116 cells – cell-based, CellTiter-Glo, 0.2 to 20 µM (AID 1117336;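 active = compounds lowering colon cancer cell viability after pretreatment blocking the GSK3B kinase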). Conditions: HCT116 viability after GSK3B inhibitor, at 20 µM, stronger effect = higher value. In general terms: ATP-based viability assays read luminescence as a measure of living cells.
Experiment [8] in a line: inhibition of endothelial tube formation, primary screen, imaging, VEGF stimulated, CD31 staining, tube area, NPC library (AID 1117340;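 active = compound that reduces growth-factor-driven endothelial tube area in a mixed cell culture, no cutoff stated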). To be noted: VEGF-stimulated ADSC/ECFC co-culture, at 10 µM, stronger effect = higher value.
A short description of experiment [9]: GLP1 release stimulators, primary, NCI-H716, NPC library (AID 1117341;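 active = compound raises GLP1 secretion from the human gut endocrine cells, with no numeric limit stated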). Conditions: NCI-H716 cells, at 10 µM, stronger effect = higher value.
A short description of experiment [10]: HCT116 colon cancer cell growth inhibition, primary screen, CellTiter-Glo luminescence, NPC library (AID 1117342;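 active = compounds that lower survival of HCT116 colon cancer cells in the luminescence readout, no numeric limit stated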). Conditions: at 20 µM (top of the series).
Experiment [11] is described as follows: reduced SW480 viability measured with CellTiter-Glo, NPC library, primary (AID 1117343;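 active = compounds that lower viability of the colon cancer cells in the luminescence readout, with no numeric limit stated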). Conditions: CellTiter-Glo luminescence; at 20 µM (top of the series).
Experiment [12] in a line: NPC library primary testing for decreased DLD-1 cell viability via CellTiter-Glo (AID 1117346;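 active = compounds that lower survival of DLD-1 colon cancer cells in the luminescence readout, no cutoff given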). Conditions: DLD-1 viability, CellTiter-Glo luminescence; at 20 µM (top of the series).
Experiment [13] addresses 6-phosphogluconate dehydrogenase, decarboxylating (Homo sapiens) (UniProt P52209). Briefly: inhibition of human phosphogluconate dehydrogenase – biochemical, recombinant enzyme, NADPH absorbance, primary screen (AID 1159550;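 active = at least 20% inhibition of 6-phosphogluconate dehydrogenase activity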). Conditions: recombinant 6PGD, NADPH absorbance 341 nm; at 10 µM; stronger effect = higher value.
Experiment [14] is described as follows: EMT-state selective cytotoxicity in co-culture – imaging, PC-3E GFP, TEM4-18 mCherry, primary screen (AID 1345086;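 active = compounds killing one labelled cell type while sparing the other, by normalised counts and ratio limits, not self-fluorescent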;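 for all read-outs here: cells exposed to compound for 72 h before imaging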;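 for red/green cell ratio (normalised): normalised mesenchymal count divided by normalised epithelial count so high means epithelial killing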). To be noted: PC-3E GFP / TEM4-18 mCherry co-culture, imaging cell counts, at 1 µM; for red/green cell ratio (normalised): actives lie on both sides.
The subject of experiment [15] is Aerobactin synthetase IucA (Klebsiella pneumoniae hvKP1). As to the kind of experiment: IucA enzyme inhibition, primary screen, biochemical, Spectrum library (AID 1346200; call rule not given here;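 note: 100% = wells without compound and 0% = wells lacking enzyme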). Conditions: malachite green pyrophosphate, A620, at 8 µM, stronger effect = lower value.
A short description of experiment [16]: viability loss with induced miR-34 in A549 – imaging, A549 dox-inducible miR-34, nuclei and caspase counts, primary screen (AID 1347080;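 active = compounds whose cell count with miR-34 switched on is under 0.7 times the count with it off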). Conditions: A549 miR-34 inducible, Hoechst nuclei count, 48 h.
For experiment [17], the target named is NAD(+) hydrolase SARM1 (Homo sapiens) (UniProt Q6SZW1). As to the kind of experiment: blocking NAD cleavage by SARM1 SAM-TIR – cell lysate, NAD-Glo luminescence (AID 1508614;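 active = compound whose remaining NAD level is above about 45 nM, limit read from the data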;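 note: higher remaining NAD means stronger inhibition of SARM1 NADase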). Conditions: SAM-TIR HEK293T lysate NADase, at 1 µM, stronger effect = higher value.
Experiment [18] has as its target Mitogen-activated protein kinase 7 (Homo sapiens) (UniProt Q13164). Briefly: Gal4-ERK5 driven luciferase induction – cell-based, HTS, primary screen (AID 1508626;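 active = luciferase signal above three times the same-plate solvent-only control wells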;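 note: luciferase driven by Gal4-ERK5 fusion binding five Gal4 sites before minimal TATA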). To be noted: HeLa Gal4-ERK5 transactivation, 18 h, at 5 µM, stronger effect = higher value.
Experiment [19] in a line: MELAS cybrid and Rieske KO viability enhancers – cell-based, MELAS cybrids, Rieske KO mouse fibroblasts, CellTiter-Glo, primary screen (AID 1508586;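 active = mean z-score across replicates of 1.96 or higher in either the MELAS or the Rieske mutant cell line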;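 note: z relative to plate mean and SD of compound and empty wells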). To be noted: low glucose.
[20] abbreviates: measured here: epithelial PC-3E GFP cell survival.
The mark [21] stands for this setting: measured here: mesenchymal TEM4-18 mCherry cell survival.
The mark [22] stands for this setting: measured here: relative caspase fold change +Dox/-Dox.
Where [23] appears, read: measured here: total cells with miR-34 induction, stronger effect = lower value.
Setting [24] is: measured here: total cells without miR-34 induction.

Molecules are shown by their SMILES. Where “and” joins values, the source holds several entries; their conditions need not be identical. Equal entries are not always repeated. Calls of active or inactive are those of the source. Cut-off read from the data, not from the text of the source, unless noted: active = parasite load remaining mostly below about 12% (no sharp cut-off); inactive = mostly above about 10%.

NAD(+) hydrolase SARM1 (Homo sapiens), sequence (Q6SZW1 whole entry, looked up, the tested form may be a part): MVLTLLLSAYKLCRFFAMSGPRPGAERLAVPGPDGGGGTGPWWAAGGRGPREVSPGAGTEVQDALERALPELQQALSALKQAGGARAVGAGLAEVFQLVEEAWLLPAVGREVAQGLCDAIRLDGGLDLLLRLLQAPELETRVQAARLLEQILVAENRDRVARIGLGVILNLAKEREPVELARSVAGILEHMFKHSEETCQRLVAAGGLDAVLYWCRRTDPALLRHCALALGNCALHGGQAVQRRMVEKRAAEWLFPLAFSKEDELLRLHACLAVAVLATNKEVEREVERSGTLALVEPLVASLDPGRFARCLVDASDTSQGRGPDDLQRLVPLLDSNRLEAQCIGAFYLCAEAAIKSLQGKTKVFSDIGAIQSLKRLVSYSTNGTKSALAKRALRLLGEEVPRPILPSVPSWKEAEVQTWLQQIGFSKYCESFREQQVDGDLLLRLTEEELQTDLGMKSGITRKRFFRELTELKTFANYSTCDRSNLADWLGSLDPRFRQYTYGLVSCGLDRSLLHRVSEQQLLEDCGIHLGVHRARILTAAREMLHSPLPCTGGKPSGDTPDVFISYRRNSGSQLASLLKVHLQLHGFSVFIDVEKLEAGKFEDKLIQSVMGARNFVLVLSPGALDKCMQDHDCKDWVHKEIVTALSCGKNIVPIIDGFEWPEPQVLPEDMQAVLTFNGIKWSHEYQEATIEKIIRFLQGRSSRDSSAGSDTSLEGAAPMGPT
6-phosphogluconate dehydrogenase, decarboxylating (Homo sapiens), sequence (P52209 whole entry, looked up): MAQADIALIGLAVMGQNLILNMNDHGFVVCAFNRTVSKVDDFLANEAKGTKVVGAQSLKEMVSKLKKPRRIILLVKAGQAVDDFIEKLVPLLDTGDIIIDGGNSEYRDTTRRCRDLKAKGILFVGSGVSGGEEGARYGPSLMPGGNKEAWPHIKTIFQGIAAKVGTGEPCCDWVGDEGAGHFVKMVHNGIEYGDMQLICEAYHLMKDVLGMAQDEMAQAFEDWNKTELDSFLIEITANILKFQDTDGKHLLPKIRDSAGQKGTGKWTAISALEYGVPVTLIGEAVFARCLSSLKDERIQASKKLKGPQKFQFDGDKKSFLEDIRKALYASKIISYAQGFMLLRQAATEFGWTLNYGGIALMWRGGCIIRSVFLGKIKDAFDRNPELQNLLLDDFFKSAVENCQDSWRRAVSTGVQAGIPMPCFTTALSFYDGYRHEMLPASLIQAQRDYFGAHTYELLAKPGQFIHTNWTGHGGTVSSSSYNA
Mitogen-activated protein kinase 7 (Homo sapiens), sequence (Q13164 whole entry, looked up, the tested form may be a part): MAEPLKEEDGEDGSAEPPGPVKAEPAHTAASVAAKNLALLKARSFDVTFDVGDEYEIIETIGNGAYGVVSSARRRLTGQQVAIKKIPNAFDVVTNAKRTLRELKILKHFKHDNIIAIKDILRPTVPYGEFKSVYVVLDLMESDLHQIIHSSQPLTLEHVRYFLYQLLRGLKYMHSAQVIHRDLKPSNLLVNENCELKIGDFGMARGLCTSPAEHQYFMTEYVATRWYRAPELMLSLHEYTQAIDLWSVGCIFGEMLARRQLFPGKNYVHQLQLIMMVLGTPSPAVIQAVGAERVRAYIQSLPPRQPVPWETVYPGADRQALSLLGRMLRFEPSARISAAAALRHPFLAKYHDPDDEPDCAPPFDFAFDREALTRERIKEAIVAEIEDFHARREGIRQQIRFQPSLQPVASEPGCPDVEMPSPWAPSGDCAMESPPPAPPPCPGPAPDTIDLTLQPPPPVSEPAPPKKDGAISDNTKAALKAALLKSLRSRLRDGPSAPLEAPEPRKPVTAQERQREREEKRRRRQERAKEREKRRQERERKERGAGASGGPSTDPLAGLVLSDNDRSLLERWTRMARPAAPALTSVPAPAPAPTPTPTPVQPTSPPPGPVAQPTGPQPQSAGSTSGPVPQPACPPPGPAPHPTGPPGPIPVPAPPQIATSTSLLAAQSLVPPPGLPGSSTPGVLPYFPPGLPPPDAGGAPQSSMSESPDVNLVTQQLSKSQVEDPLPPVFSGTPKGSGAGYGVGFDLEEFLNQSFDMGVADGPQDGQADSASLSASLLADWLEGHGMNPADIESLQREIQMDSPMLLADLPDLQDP

As a reminder, the viability is a read-out of living cells in per cent, often relative to untreated cells. Usually inhibition stands for the relative decrease from the control value, in per cent. In turn, `Oc1ccc(Cl)cc1` registered a score in [1] of 0.2. Also, the cytochrome c release ratio in experiment [2] was determined as 0.97. Moreover, the inhibition of aggregation in [3] was 31.7%. Also, the parasite load remaining in experiment [4] is 99.5% (inactive) and 63.2% (inactive). Further, the viability in experiment [4] is 70.5% and 93.7%. For the same compound, the nuclear beta-catenin stimulation is 0.8% (inactive) in [5] (at 10 µM) and 0.5% in experiment [5] (stimulation, at 2 µM). For the same compound, the insulin secretion stimulation in [6] is -0.7% (inactive). Moreover, in experiment [7], the viability decrease is 21.3% (inactive). Besides, in experiment [8], the tube area decrease was 12.2% (inactive). The GLP1 secretion stimulation in experiment [9] is 0.3% (inactive). Also, the inhibition of viability in [10] is 17.9% (inactive). The viability decrease (inhibition) in experiment [11] was 34.5% (inactive); in [12], 6.1% (inactive). Besides, the inhibition in experiment [13] is 15% (inactive). For the same compound, the red/green cell ratio (normalised) in experiment [14] is 0.99 (inactive). Moreover, the normalised cell number was determined as 1.1 in experiment [14] (setting [20]) and 1.09 in [14] (setting [21]). Also, in experiment [15], the activity remaining is 115% (inactive). The results for the fold change in experiment [16] (stronger effect = lower value) and in [16] (setting [22]) were 0.923 (inactive) and 1.34, respectively. For the same compound, the cell count in [16] (setting [23]) turned out to be 11600; in experiment [16] (setting [24]), 12500. In addition, the remaining NAD in [17] is 10 nM (inactive). In addition, the luciferase signal in experiment [18] was 52 AU (inactive).

For the compound `CCC1(CC)C(=O)C=CNC1=O`, in experiment [1], the score is 0.96 and 1.19. Further, the cytochrome c release ratio in experiment [2] was 1.06 and 0.67. In addition, the inhibition of aggregation in experiment [3] is 63.5% and 88.5%. In experiment [4], the parasite load remaining is 98.5% (inactive) and 80.5% (inactive). Besides, the viability in [4] is 103% and 91.2%. Besides, the nuclear beta-catenin stimulation is -0.7% (inactive) in experiment [5] (at 10 µM) and -1.5% in [5] (stimulation, at 2 µM). For the same compound, the insulin secretion stimulation in [6] is 0.8% (inactive). For the same compound, the viability decrease in experiment [7] is -18% (inactive). For the same compound, the tube area decrease in experiment [8] is -3.8% (inactive). Moreover, the GLP1 secretion stimulation in [9] was -1.4% (inactive). Besides, the inhibition of viability in [10] was -8.6% (inactive). Moreover, the viability decrease (inhibition) in [11] is 4.3% (inactive); in experiment [12], -15.1% (inactive). Besides, the inhibition in experiment [13] was 8.27% (inactive). Moreover, the red/green cell ratio (normalised) in experiment [14] was 0.86 (inactive). In addition, the results for the normalised cell number in experiment [14] (setting [20]) and in experiment [14] (setting [21]) were 1.13 and 0.97, respectively. Moreover, the activity remaining in experiment [15] was 115% (inactive). Besides, the fold change is 0.859 (inactive) in [16] (stronger effect = lower value) and 1.13 in experiment [16] (setting [22]). Also, the cell count in [16] (setting [23]) was determined as 8380; in experiment [16] (setting [24]) it was 9750. For the same compound, the z-score in experiment [19] (MELAS cybrid survival, CellTiter-Glo 48 h, stronger effect = higher value) was 0.0321 (inactive); in experiment [19] (Rieske KO mouse fibroblast survival, CellTiter-Glo 72 h) it was -1.05. Further, the remaining NAD in experiment [17] is 10 nM (inactive). Also, the luciferase signal in experiment [18] is 36 AU (inactive).

For `CCCCCCCCC(=O)NCc1ccc(O)c(OC)c1`, the nuclear beta-catenin stimulation was 2.1% (inactive) in [5] (at 10 µM) and 1.1% in experiment [5] (stimulation, at 2 µM). Also, the insulin secretion stimulation in [6] was -0.6% (inactive). For the same compound, the viability decrease in [7] is 4.5% (inactive). In addition, the tube area decrease in [8] is 21.4% (inactive). Also, the GLP1 secretion stimulation in experiment [9] is 4% (inactive). Also, in experiment [10], the inhibition of viability is 1.8% (inactive). Besides, the viability decrease (inhibition) in [11] was 49.7% (inactive); in experiment [12] it was 11.7% (inactive). In addition, the inhibition in [13] is -12.3% (inactive). In addition, in experiment [15], the activity remaining was 92.7% (inactive). Also, the remaining NAD in experiment [17] was 10 nM (inactive). Further, the luciferase signal in experiment [18] is 52 AU (inactive).

Consider `CC(=O)Nc1cc([As](=O)(O)O)ccc1O`, for which the score in experiment [1] amounted to 0.97. Besides, in experiment [2], the cytochrome c release ratio was 1.06. In experiment [3], this compound showed an inhibition of aggregation of 43.7%. Further, the parasite load remaining in [4] is 96.4% (inactive) and 52.6% (inactive). Also, in [4], the viability was 66.8% and 91.1%. Further, the nuclear beta-catenin stimulation in [5] (at 10 µM) was 4.8% (inactive); in experiment [5] (stimulation, at 2 µM), 0.2%. Also, the insulin secretion stimulation in [6] was -0.2% (inactive). Also, the viability decrease in [7] is -42.6% (inactive). Besides, the tube area decrease in experiment [8] is -21.2% (inactive). Also, the GLP1 secretion stimulation in [9] is -0.8% (inactive). For the same compound, the inhibition of viability in [10] is -7.73% (inactive). In addition, the viability decrease (inhibition) in experiment [11] is 16.9% (inactive); in experiment [12], -3.7% (inactive). In [13], the inhibition is 17.7% (inactive). The red/green cell ratio (normalised) in experiment [14] was 0.8 (inactive). The normalised cell number was determined as 1.16 in [14] (setting [20]) and 0.94 in [14] (setting [21]). Further, the activity remaining in [15] was 107% (inactive). Further, the fold change is 0.975 (inactive) in [16] (stronger effect = lower value) and 2.55 in experiment [16] (setting [22]). Further, the cell count was determined as 12000 in experiment [16] (setting [23]) and 12300 in experiment [16] (setting [24]). Besides, in experiment [17], the remaining NAD is 10 nM (inactive). Also, in [18], the luciferase signal is 52 AU (inactive).

The values above are taken from PubChem BioAssay.
